Assay outcomes as filed in PubChem.
Rows were chosen to be rich in hits. Some 1.4% of all compounds tested hit in one or more screens of this group.
AmpC detergent – qHTS Inhibitors of AmpC Beta-Lactamase (assay with detergent); P00811; AmpC hydrolysis of nitrocefin, absorbance 480 nm, 0.01% Triton; Potency, µM (series often up to 114 µM), for inactives: at the highest dose activity change, negative = inhibition, actives largely listed as inhibitors; hit rate 0.041% among 370,000;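 further: 0% = no-compound wells and -100% = no-enzyme wells; nearly all actives have a fitted effect of over 25% in size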
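AmpC (5.3 nM in the dispensed reagent) in 20 mM phosphate pH 7.0 with 0.01% (detergent screen) or 0.0001% Triton X-100 was preincubated with compounds for 15 min at room temperature. Nitrocefin was then added from an 800 uM solution, and hydrolysis was followed at 480 nm.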
Tb PYK inh – qHTS of Trypanosoma Brucei Inhibitors; Potency, µM (doses to about 76.8 µM), inactives show at the top dose activity, negative = inhibition, actives largely listed as inhibitors; AID 624173, 2012; hit rate 0.12% among 410,000; TbPYK enzyme, Kinase-Glo Plus ATP luminescence, 45 min; further: nearly all actives have a fitted effect of over 50% in size
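Screened from lowest to highest concentration, compounds were pinned into TbPYK/substrate mixtures, and ADP (130 uM final) was added. Plates sat at room temperature for 45 min prior to Kinase-Glo Plus detection by luminescence.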
Giardia FBPA inh-1 – qHTS Assay for Inhibitors of Fructose-1,6-bisphosphate Aldolase from Giardia Lamblia. Potency, µM (series often up to 59.6 µM), for inactives: at the top dose activity, negative = inhibition, actives largely listed as inhibitors. A8B2U2. hit rate 0.71% among 290,000. purified Giardia FBPA; further: nearly all actives have a fitted effect of over 55% in size
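40 nM FBPA preincubated 10 min at RT with compound (up to 57.5 uM final), then substrate plus GAPDH/TPI/NAD/arsenate coupling and diaphorase/resazurin added. Fluorescence read after 20 min at RT, 525/598 nm.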
AmpC no deterg – qHTS Inhibitors of AmpC Beta-Lactamase (assay without detergent); P00811; AmpC nitrocefin hydrolysis, absorbance 480 nm, 0.0001% Triton; Potency, µM (top dose mostly 57.1 µM), for the others: at the top dose activity change, negative = inhibition, actives largely listed as inhibitors; hit rate 0.52% among 330,000; AID 485341, 2010;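 further: plate controls were no compound for no effect and no enzyme for full effect; nearly all actives have a fitted effect of over 20% in size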
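20 mM phosphate pH 7.0 + 0.01% (detergent screen) or 0.0001% Triton X-100; 5.3 nM AmpC reagent; cpd preinc 15 min RT; nitrocefin (800 uM stock) to start; A480 q20 s × 4 min; Activity was normalised to no-enzyme and no-compound control wells.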
RE007 growth inh – qHTS Assay for Inhibitors of the HIV-1 protein Vpr; Potency, µM (doses to about 92.2 µM), without a hit: top-dose activity change, negative = less growth, hits mostly inhibitors; hit rate 0.21% among 360,000; S. pombe RE007 Vpr strain, BacTiter-Glo ATP luminescence, 24 h; active means well fitted falling curve with a large enough effect; inconclusive means small, poorly fitted or top-dose-only effect; inactive means no such curve, though single readings can be large or run the other way; further: nearly all actives have a fitted effect of over 50% in size
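Fission yeast strain RE007, carrying one chromosomally integrated HIV-1 vpr copy, was seeded at OD 0.01 in PMG+AL medium with 23 nL pinned compound. After 24 h at 30 °C and 99% humidity, viability was read by BacTiter-Glo luminescence.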
LmPK inh – qHTS Assay for Inhibitors of Leishmania Mexicana Pyruvate Kinase (LmPK); AID 1721, 2009; hit rate 0.37% among 290,000; purified LmPK, Kinase-Glo ATP luminescence, 1 h; Potency, µM (titrated, usually from 57.5 µM), inactives show at the highest dose activity change, negative = inhibition, usual class: inhibitors
Target sequence (Q27686 whole entry, looked up): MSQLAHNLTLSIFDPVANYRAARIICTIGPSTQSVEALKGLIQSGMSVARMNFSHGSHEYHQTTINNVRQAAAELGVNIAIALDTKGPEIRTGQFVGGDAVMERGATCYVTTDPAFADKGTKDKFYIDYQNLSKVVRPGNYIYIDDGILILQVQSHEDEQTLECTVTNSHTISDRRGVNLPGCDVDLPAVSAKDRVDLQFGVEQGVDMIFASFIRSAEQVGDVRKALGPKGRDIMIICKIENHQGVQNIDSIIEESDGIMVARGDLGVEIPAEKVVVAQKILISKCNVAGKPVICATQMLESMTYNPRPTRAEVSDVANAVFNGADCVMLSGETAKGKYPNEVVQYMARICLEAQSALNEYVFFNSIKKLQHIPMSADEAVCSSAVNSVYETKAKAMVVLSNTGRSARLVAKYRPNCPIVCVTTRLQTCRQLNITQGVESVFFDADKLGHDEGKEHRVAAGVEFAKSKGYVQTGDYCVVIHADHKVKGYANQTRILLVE
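In 50 mM imidazole pH 7.2 with 7 mM MgCl2, LmPK (0.1 nM) turned over PEP (0.5 mM) and ADP (0.1 mM) for 1 h at room temperature. Luciferase read-out of ATP.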
Giardia growth – qHTS Assay for Inhibitors of Fructose-1,6-bisphosphate Aldolase from Giardia Lamblia: Giardia lamblia growth inhibition | shares compounds with Giardia FBPA inh-1 | Giardia lamblia trophozoite growth inhibition | Potency, µM (doses to about 57.5 µM), without a hit: at the top dose activity change, negative = inhibition, hits mostly inhibitors | hit rate 5% among 1,500;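 further: trophozoites exposed to compound for 48 h at 37 °C; nearly all actives have a fitted effect of over 70% in size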
Mammalian tox – qHTS Assay for Inhibitors of Fructose-1,6-bisphosphate Aldolase from Giardia Lamblia: Mammalian cellular toxicity | shares compounds with Giardia FBPA inh-1 | mammalian cell viability counter-screen, qHTS | Potency, µM (series often up to 57.5 µM), for inactives: at the top dose viability change, negative = toxicity, usual class: inhibitors | hit rate 4% among 1,500;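 further: Chinese hamster ovary cells used as mammalian cytotoxicity surrogate; viability measured as cellular ATP by luminescence; compound exposure lasted 48 h before reading; nearly all actives have a fitted effect of over 60% in size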
Giardia FBPA inh-2 – qHTS Assay for Inhibitors of Fructose-1,6-bisphosphate Aldolase from Giardia Lamblia: Primary screen confirmation; shares compounds with Giardia FBPA inh-1; purified Giardia aldolase enzyme activity, qHTS; Potency, µM (highest dose often 57.5 µM), inactives show at the top dose activity change, negative = inhibition, hits mostly inhibitors; hit rate 5% among 1,500; AID 2787, 2010; further: nearly all actives have a fitted effect of over 45% in size
Rabbit FBPA inh – qHTS Assay for Inhibitors of Fructose-1,6-bisphosphate Aldolase from Giardia Lamblia: Rabbit FBPA Selectivity; shares compounds with Giardia FBPA inh-1; AID 2794, 2010; hit rate 4% among 1,500; Rabbit muscle FBPA enzyme inhibition, selectivity counter-screen; Potency, µM (highest dose often 57.5 µM), inactives show at the top dose activity, negative = inhibition, hits mostly inhibitors; further: nearly all actives have a fitted effect of over 60% in size
GAPDH coupling – qHTS Assay for Inhibitors of Fructose-1,6-bisphosphate Aldolase from Giardia Lamblia: Coupling assay counterscreen confirmation | shares compounds with Giardia FBPA inh-1 | GAPDH coupling enzyme counterscreen, biochemical, qHTS | Potency, µM (series often up to 57.5 µM), inactives show at the top dose activity change, negative = inhibition, most hits filed as inhibitors | hit rate 6% among 1,500; further: nearly all actives have a fitted effect of over 55% in size
Numbers without * were called inactive; ? = inconclusive; . = no result shown; [ ] = another dose, or the depositor's remark. Unless noted, the call rests on the fitted dose curve; in most records, active means well fitted curve in the direction sought with a large enough effect; inconclusive means small, poorly fitted or top-dose-only effect, or another doubt; inactive means no such curve, though single readings can be large; an effect the other way counts as inactive or inconclusive. Unless noted, on the % scale 0 is the no-effect control and ±100 the full control effect; potency means the concentration at half of the fitted maximal effect.

SMILES	AmpC detergent	Tb PYK inh	Giardia FBPA inh-1	AmpC no deterg	RE007 growth inh	LmPK inh	Giardia growth	Mammalian tox	Giardia FBPA inh-2	Rabbit FBPA inh	GAPDH coupling
Cc1ccc(CNC(=O)CCCn2c(=O)c3ccccc3n(Cc3ccccc3Cl)c2=O)cc1	-1%	4%	.	.	.	.	.	.	.	.	.
CCN1CCN(C(=S)c2ccc(O)cc2)CC1	2%	?	8.9µM*	-21%	-7%	-14%	12%[38.3 µM]	-19%	-16%	-27%	-9%
COc1ccc(OC)c(C2CC(=O)N3CN(c4ccc(C)c(Cl)c4)CSC3=C2C#N)c1 (stereo not drawn)	?	?	5µM*	-44%	-8%	8%	-7%[10.4 µM]	6%	?	?	-27%
Cc1ccc(N2CCN(C(=S)c3ccc(-c4cccc([N+](=O)[O-])c4)o3)CC2)cc1	-15%	-15%	16µM*	-37%	10%	-2%	-17%[10.4 µM]	-14%	-1%	-5%	6%
COc1cccc(CNC(=O)Cc2c(C)c3c(cc(C)c4c(C)coc43)oc2=O)c1	14%	0%	.	.	.	.	.	.	.	.	.
CSc1cccc(NC(=O)C2CCN(S(=O)(=O)c3ccc4c(c3)CCCN4C(=O)C3CCC3)CC2)c1	-5%	4%	.	.	.	.	.	.	.	.	.
CN1CCN(C(=S)c2ccc(N(C)C)cc2)CC1	?	?	16µM*	-13%	-4%	-8%	?	23%	-16%	?	?
CCN1/C(=C/c2ccc3cc(C)ccc3[n+]2C)Sc2ccc3sccc3c21	-4%	-12%	7%	-13%	-9%	-11%	.	.	.	.	.
O=C(O)C1CCN(Cc2ccccn2)CC1	-9%	-10%	-19%	-6%	-3%	0%	.	.	.	.	.
O=c1[nH]c(=S)c2ncn(-c3ccccc3)c2[nH]1	5%	-7%	10µM*	-12%	-9%	-1%	10%	7%	3%	3%	7%
CCOc1cc(/C=N/Nc2nnc(C)n2N)ccc1OC(C)=O	-7%	-6%	16µM*	-6%	-6%	-4%	2%[38.3 µM]	-17%	5.8µM*	5.8µM*	6.5µM*
CC(C)C(=O)NC(=S)Nc1nnn(C)n1	-1%	-23%	3.2µM*	-22%	2%	1%	?	0%	-1%	7%	6%
COC(=O)/C(=C/Nc1cccc2ccccc12)[N+](=O)[O-]	10%	-10%	?	-19%	-1%	27%	-19%[38.3 µM]	-15%	?	?	?
O=c1cc2oc3cc(O)c(O)cc3c(-c3ccccc3O)c-2cc1O	1%	-20%	16µM*	16µM*	.	-21%	-20%	8%	?	-6%	10%
CCN1CCN(CCCN(Cc2ccco2)C(=S)Nc2cc(Cl)ccc2C)CC1	-11%	-8%	16µM*	36%	-6%	3%	?	-9%	-4%	7%	10%
Cc1ccc(C)c(N2CCN(CCCNC(=O)Cn3cc4c(n3)CCCCC4)CC2)c1	-11%	-1%	-7%	?	-3%	2%	.	.	.	.	.
COc1ccc(OC)c(CNc2ncc(-c3cccc([N+](=O)[O-])c3)n2C)c1	?	19%	28µM*	-7%	-2%	-3%	?	-3%	-6%	1%	4%
CCn1c(SCC(=O)c2ccc(O)c(O)c2)nnc1-c1ccccc1	-12%	5%	2.2µM*	-20%	18%	-3%	-20%	-15%	-27%	-29%	-1%
CN(Cc1nc(Cc2ccccc2F)no1)[C@@H]1CS(=O)(=O)C[C@H]1O	4%	1%	6%	-11%	-4%	-2%	.	.	.	.	.
CC(C)NC(=O)[C@H](CSCc1ccccc1)N1Cc2ccccc2C1=O	?	-13%	6%	1%	0%	2%	.	.	.	.	.
CCOc1cc(C(=O)Nc2cc(C)ccn2)cc(OCC)c1OCC	?	2%	20%	19%	-20%	4%	.	.	.	.	.
COc1ccc2[nH]c(=O)c(CN(C(=O)c3cccc(Cl)c3)c3ccccc3C)cc2c1	4%	-3%	.	.	.	.	.	.	.	.	.
O=C(NCCCN1CCCC1)[C@H](CSCc1ccccc1)N1Cc2ccccc2C1=O	-4%	4%	18µM*	57%	18%	6%	-3%[10.4 µM]	-29%	11%	2%	17%
Cn1c(=O)c2c([nH]c(=S)n2Cc2ccc(Cl)cc2)n(C)c1=O	-7%	3.5µM*	8.9µM*	-19%	9%	?	-1%[38.3 µM]	-19%	-5%	-11%	-2%
